About 83,000 compounds went through this panel and 20% of them were active in at least one assay; those are over-represented in the sample as a whole.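 The endpoint reported here, percent growth, reads 100 for growth as untreated, 0 for no net growth and -100 for all cells dead.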 Values without a mark were called inactive. Calls of active or inactive are those of the source. The calls were made as follows: active = growth percent below 10; inactive = the rest.

Some test systems named below: HCT-15 colon; HT29 colon; SNB-19 CNS; U251 CNS; PC-3 prostate; SK-MEL-5 melanoma; UACC-62 melanoma; SK-MEL-28 melanoma; SK-MEL-2 melanoma; EKVX NSCLC; SN12C renal; UO-31 renal; TK-10 renal; ACHN renal; CAKI-1 renal; A498 renal; CCRF-CEM leukemia; MOLT-4 leukemia; LOX IMVI melanoma.
Common to all, as to experiment: NCI-60 one-dose screen, 48 h (100 = growth as untreated, 0 = no growth, -100 = all killed)
Conditions in all cases: 10 µM unless noted

As for `O=C(O)c1nc(-c2ccccc2)oc1N1CCOCC1`, the growth with HCT-15 colon was 101%; with HT29 colon it was 108%; with SNB-19 CNS, 92.3%; in the experiment on U251 CNS, 90.9%; with PC-3 prostate it was 100%; in the experiment on SK-MEL-5 melanoma, 105%. In addition, the growth in the experiment with UACC-62 melanoma was 85.2%; with SK-MEL-28 melanoma, 98.7%; in the experiment with SK-MEL-2 melanoma it was 97%; in the experiment with EKVX NSCLC, 104%; with SN12C renal, 99%; in the experiment with UO-31 renal it was 81.6%. The growth was 91.9% in the experiment on TK-10 renal; 101% with ACHN renal; 92.2% in the experiment with CAKI-1 renal; 114% in the experiment on A498 renal; 107% in the experiment on CCRF-CEM leukemia; 105% with MOLT-4 leukemia.
For the molecule `CC(=O)c1cc2c(N)c(C(=O)Nc3cccc4c3OCCO4)sc2nc1C`, the growth in the experiment on HCT-15 colon is 97.3%; in the experiment on HT29 colon it was 103%; with SNB-19 CNS, 93.2%; in the experiment with U251 CNS it was 99.4%; in the experiment with PC-3 prostate it was 91.4%; in the experiment on SK-MEL-5 melanoma, 95.3%. Also, the growth in the experiment with UACC-62 melanoma was 67.8%; with SK-MEL-28 melanoma it was 94%; in the experiment on SK-MEL-2 melanoma, 67.1%; in the experiment with EKVX NSCLC, 102%; in the experiment on SN12C renal it was 103%; in the experiment on UO-31 renal it was 90.2%. The growth in the experiment on TK-10 renal is 104%; in the experiment with CAKI-1 renal, 71.7%; with A498 renal it was 8.65% (active); with CCRF-CEM leukemia it was 96.7%; in the experiment with MOLT-4 leukemia it was 97.4%.
Take `Cc1ccc(-c2cc3nc(-c4ccccc4)nc(C(Cl)Cl)n3n2)cc1`: the growth was -30.4% (active) in the experiment on HCT-15 colon; -47.1% (active) in the experiment with HT29 colon; -40.1% (active) in the experiment on SNB-19 CNS; -83.5% (active) in the experiment on U251 CNS; -76% (active) in the experiment with PC-3 prostate; 83.9% with SK-MEL-5 melanoma. In addition, the growth with UACC-62 melanoma was -65.3% (active); with SK-MEL-28 melanoma it was 34.6%; in the experiment on SK-MEL-2 melanoma, 26.7%; in the experiment with EKVX NSCLC, -68% (active); in the experiment with SN12C renal, 55.5%; in the experiment with UO-31 renal, -99.7% (active). Further, the growth was -97.9% (active) in the experiment on TK-10 renal; -99.3% (active) with ACHN renal; -86.4% (active) with CAKI-1 renal; -73.8% (active) in the experiment on A498 renal; 89.3% with MOLT-4 leukemia.
As for `COc1ccc(-c2ccc(-c3ccc(C(=N)N)cn3)s2)cc1OC`, the growth with HCT-15 colon is 99.8%; in the experiment with HT29 colon, 65.5%; with SNB-19 CNS, 94.7%; in the experiment on U251 CNS, 88.3%; with PC-3 prostate, 93.5%; in the experiment on SK-MEL-5 melanoma it was 88.7%. For the same molecule, the growth with UACC-62 melanoma was 98.1%; in the experiment with SK-MEL-28 melanoma, 98%; with SK-MEL-2 melanoma it was 109%; in the experiment with EKVX NSCLC, 89.1%; with SN12C renal, 90.6%; in the experiment with UO-31 renal, 85.7%. The growth in the experiment on TK-10 renal was 128%; in the experiment on ACHN renal it was 93.8%; in the experiment with CAKI-1 renal it was 110%; with A498 renal, 78.5%; with CCRF-CEM leukemia it was 97.6%; in the experiment with MOLT-4 leukemia it was 72.2%.
For `COc1cc(Nc2nc(N[C@H]3CCCC[C@@H]3N)nc3cc[nH]c(=O)c23)cc(OC)c1`, the growth in the experiment on HCT-15 colon is 60.9%; with HT29 colon it was 7.69% (active); in the experiment with SNB-19 CNS, 37.4%; in the experiment with U251 CNS, 44.3%; in the experiment with PC-3 prostate, 44.6%; with SK-MEL-5 melanoma, 57.7%. Further, the growth in the experiment on UACC-62 melanoma is 41.2%; in the experiment with LOX IMVI melanoma it was -66.8% (active); in the experiment on SK-MEL-2 melanoma, 41.7%; in the experiment on SN12C renal it was 33.2%; in the experiment on UO-31 renal it was 47.7%; in the experiment on TK-10 renal, 66.5%. Further, the growth was 44.7% in the experiment on ACHN renal; 51.4% with CAKI-1 renal; 12.4% in the experiment on A498 renal; -2.71% (active) with CCRF-CEM leukemia; 3.76% (active) in the experiment with MOLT-4 leukemia.
Take `CCN(CC)CCC(CNc1ccnc2cc(Cl)ccc12)c1ccc(Cl)cc1` (stereo not given): the growth was -9.14% (active) in the experiment with HCT-15 colon; -4.66% (active) with HT29 colon; 10.7% with SNB-19 CNS; -61% (active) in the experiment with U251 CNS; 36.9% in the experiment with PC-3 prostate; -96.3% (active) with SK-MEL-5 melanoma. The growth is -74.5% (active) with UACC-62 melanoma; -91.8% (active) in the experiment with SK-MEL-28 melanoma; -75.7% (active) with SK-MEL-2 melanoma; 67.4% with EKVX NSCLC; 42.2% in the experiment on SN12C renal; -84.7% (active) in the experiment with UO-31 renal. For the same molecule, the growth in the experiment on TK-10 renal was -8.87% (active); in the experiment on ACHN renal, -74.5% (active); in the experiment with CAKI-1 renal it was -40.3% (active); with A498 renal, 0.939% (active); in the experiment with CCRF-CEM leukemia, 3.11% (active); in the experiment with MOLT-4 leukemia, 7.05% (active).
As to `COc1cc(NC(N)=NCCC(C)(C)Oc2ccc(C(F)(F)F)cc2)ncc1C#N`, the growth in the experiment with HCT-15 colon was -70.7% (active); with HT29 colon it was -79.4% (active); in the experiment with SNB-19 CNS, 27.8%; with U251 CNS, -98.2% (active); in the experiment with PC-3 prostate, 13.4%; in the experiment on SK-MEL-5 melanoma, -95.8% (active). Besides, the growth in the experiment with UACC-62 melanoma was -51.8% (active); with SK-MEL-28 melanoma it was -79.2% (active); with SK-MEL-2 melanoma it was -38.5% (active); in the experiment on EKVX NSCLC it was 27.1%; in the experiment on SN12C renal, -90.3% (active); with UO-31 renal it was -23.5% (active). Besides, the growth was -74.2% (active) in the experiment on TK-10 renal; 2.74% (active) in the experiment on ACHN renal; 51.6% with CAKI-1 renal; 42.8% in the experiment on A498 renal; -13.8% (active) in the experiment on CCRF-CEM leukemia; -20.8% (active) with MOLT-4 leukemia.
As to `N=C(N)c1ccc(-c2ccc(-c3cncc4ccccc34)s2)cc1F`, the growth in the experiment with HCT-15 colon is -80.6% (active); in the experiment on HT29 colon, -91.7% (active); in the experiment with SNB-19 CNS, -76.1% (active); in the experiment with U251 CNS, -92.3% (active); with PC-3 prostate, -93.6% (active); with SK-MEL-5 melanoma it was -99.1% (active). Besides, the growth in the experiment with UACC-62 melanoma was -91.3% (active); in the experiment on SK-MEL-28 melanoma, 85.7%; in the experiment on SK-MEL-2 melanoma, -40.4% (active); in the experiment with EKVX NSCLC it was -77% (active); in the experiment with SN12C renal, -93.1% (active); with UO-31 renal it was -87.3% (active). Also, the growth is -91.2% (active) in the experiment with TK-10 renal; -97.5% (active) in the experiment with ACHN renal; -87.5% (active) in the experiment on CAKI-1 renal; 73.8% in the experiment with A498 renal; -24.6% (active) in the experiment with MOLT-4 leukemia.

(Values after PubChem BioAssay (NCI).)
